Measurements as given in PubChem BioAssay AID1611 (NINDS Approved Drug Screening Program, 2009).
“And” between values parts separate entries of the source, which are not always exact repeats. Equal entries are not always repeated.

Test: HSE-luciferase reporter activators – cell-based (AID 1611)
Settings: human cells, HSE-luciferase heat shock reporter; stronger effect = higher value

Q: Which fold change does the source give for `Cc1c(C(N)=O)cc([N+](=O)[O-])cc1[N+](=O)[O-]` here?
A: 1.05

Q: With `CN1C2CC[C@H]1CC(OC(=O)C(O)c1ccccc1)C2` (stereo not given in full) as the molecule, how does the fold change read?
A: 1.12

Q: Which fold change does the source give for `NC(N)=O` here?
A: 1.06

Q: For `O=C(O)c1cn(C2CC2)c2cc(N3CCNCC3)c(F)cc2c1=O`, which fold change is on record?
A: 1.5

Q: With `CCCOc1ccc2nc(NC(=O)OC)[nH]c2c1` as the molecule, how does the fold change read?
A: 1.26

Q: Which fold change does the source give for `Cn1c(=O)[nH]c2ncn(C)c2c1=O` here?
A: 1.88

Q: For `CC(=O)[C@H]1CCC2C3CC=C4C[C@@H](O)CC[C@]4(C)C3CC[C@@]21C` (stereo not given in full), which fold change is on record?
A: 0.92

Q: With `CO[C@]12C[C@@H](COC(=O)c3cncc(Br)c3)CN(C)[C@@H]1Cc1cn(C)c3cccc2c13` as the molecule, how does the fold change read?
A: 0.91

Q: With `CC[C@]12CCCN3CCc4c(n(c5ccccc45)[C@](O)(C(=O)OC)C1)[C@@H]32` as the molecule, how does the fold change read?
A: 1.14

Q: For `NCCCCCCNS(=O)(=O)c1cccc2c(Cl)cccc12`, which fold change is on record?
A: 1.18 and 0.78

Q: With `CC(=O)Oc1cccc(O)c1` as the molecule, how does the fold change read?
A: 0.84

Q: With `CC(C)Oc1ccc2c(=O)cc(-c3ccccc3)oc2c1` as the molecule, how does the fold change read?
A: 1.28

Q: For `CC(=O)N(O)CCCCCNC(=O)CCC(=O)N(O)CCCCCNC(=O)CCC(=O)N(O)CCCCCN`, which fold change is on record?
A: 0.7

Q: Which fold change does the source give for `CCCc1ncc(C[n+]2ccccc2C)c(N)n1` here?
A: 1.19

Q: Which fold change does the source give for `Cc1ncc([N+](=O)[O-])n1CCO` here?
A: 1.2

Q: For `C=C(C)[C@H]1CC=C(C(=O)O)CC1`, which fold change is on record?
A: 1.32

Q: For `Cc1ccc(C)c(OCCCC(C)(C)C(=O)O)c1`, which fold change is on record?
A: 0.57

Q: Which fold change does the source give for `CCc1cc(C(N)=S)ccn1` here?
A: 0.94

Q: With `CN=C(NC#N)NCCSCc1nc[nH]c1C` as the molecule, how does the fold change read?
A: 0.5

Q: Which fold change does the source give for `CC(CN1c2ccccc2Sc2ccccc21)N(C)C` (stereo not given) here?
A: 0.91

Q: With `COC(=O)C1=C(C)NC(C)=C(C(=O)OC)C1c1ccccc1[N+](=O)[O-]` as the molecule, how does the fold change read?
A: 1.12

Q: Which fold change does the source give for `CC/C(=C(\c1ccccc1)c1ccc(OCCN(C)C)cc1)c1ccccc1` here?
A: 0.77

Q: Which fold change does the source give for `CC(C)(C)NCC(O)c1cc(O)cc(O)c1` (stereo not given) here?
A: 0.99

Q: Which fold change does the source give for `O=c1ccn([C@@H]2O[C@H](COP(=O)(O)OP(=O)(O)OP(=O)(O)O)[C@@H](O)[C@H]2O)c(=O)[nH]1` here?
A: 1.15

Q: For `CC(C)NNC(=O)c1ccncc1`, which fold change is on record?
A: 1.02

Q: For `COc1ccc(C[C@H](N)C(=O)N[C@@H]2[C@@H](CO)OC(n3cnc4c(N(C)C)ncnc43)[C@@H]2O)cc1` (stereo not given in full), which fold change is on record?
A: 1.26

Q: Which fold change does the source give for `C[n+]1c2cc(N)ccc2cc2ccc(N)cc21` here?
A: 1.45

Q: With `c1ccc2[nH]c(-c3cscn3)nc2c1` as the molecule, how does the fold change read?
A: 0.81

Q: With `O=C1C(CCS(=O)c2ccccc2)C(=O)N(c2ccccc2)N1c1ccccc1` (stereo not given) as the molecule, how does the fold change read?
A: 0.91

Q: With `O=C1OCCN1/N=C/c1ccc([N+](=O)[O-])o1` as the molecule, how does the fold change read?
A: 1.79

Q: With `COc1ccc2cc3[n+](cc2c1OC)CCc1cc2c(cc1-3)OCO2` as the molecule, how does the fold change read?
A: 1.07

Q: For `CCN(CC)CCOc1ccc2c(c1)C(=O)c1cc(OCCN(CC)CC)ccc1-2`, which fold change is on record?
A: 0.93

Q: Which fold change does the source give for `Nc1nccs1` here?
A: 1.19

Q: For `CCN(CC)CCOC(=O)C1(C2CCCCC2)CCCCC1`, which fold change is on record?
A: 0.64

Q: With `CC1CCC(NC(=O)N(CCCl)N=O)CC1` (stereo not given) as the molecule, how does the fold change read?
A: 0.95

Q: With `Cn1c(=O)c2c(ncn2CC(O)CO)n(C)c1=O` (stereo not given) as the molecule, how does the fold change read?
A: 1.13

Q: For `Cc1cc(C)nc(NS(=O)(=O)c2ccc(N)cc2)n1`, which fold change is on record?
A: 1.02

Q: With `CC(C)CC(NC(=O)CCN)C(=O)O` (stereo not given) as the molecule, how does the fold change read?
A: 1.04

Q: For `OCC(O)CN1CCN(c2ccccc2)CC1` (stereo not given), which fold change is on record?
A: 0.82

Q: With `O=C(Cn1ccnc1[N+](=O)[O-])NCCO` as the molecule, how does the fold change read?
A: 0.93
